Measured potencies and affinities stand elsewhere.

For orientation: Inhibition means the drop in the measured response relative to a control, in per cent.

This experiment concerns Klebsiella pneumoniae. As to conditions: Concentration 20 uM; ASSAY_TEST Inhibition of Bacterial Growth; detection method Absorption (OD600); MEDIA CAMHB; plate type 384well; NBS; CORNING #3640; time 18 hr.
As to `C[C@]12CCC(=O)C=C1CC[C@@H]1[C@@H]2[C@@H](O)C[C@@]2(C)[C@H]1CC[C@]2(O)C(=O)COC(=O)CCC(=O)O` [HYDROCORTISONE HEMISUCCINATE ANHYDROUS], the Inhibition is given as -3.41%.

As to `CNCC[C@@H](Oc1ccccc1C)c1ccccc1.Cl` [ATOMOXETINE HYDROCHLORIDE], the Inhibition came out at 2.35%. Under `CC1(C)C[C@@H]1C(=O)N/C(=C\CCCCSC[C@H](N)C(=O)O)C(=O)[O-].[Na+]` [CILASTATIN SODIUM] stands -2.84%.

Turning to `CC(C)[C@H]1CC[C@H](C(=O)N[C@H](Cc2ccccc2)C(=O)O)CC1` [NATEGLINIDE], the Inhibition is reported as 12.08%.

With `CC(=O)O.CC(C)C[C@H](NC(=O)[C@@H](COC(C)(C)C)NC(=O)[C@H](Cc1ccc(O)cc1)NC(=O)[C@H](CO)NC(=O)[C@H](Cc1c[nH]c2ccccc12)NC(=O)[C@H](Cc1c[nH]cn1)NC(=O)[C@H]1CCC(=O)N1)C(=O)N[C@H](CCCNC(=N)N)C(=O)N1CCC[C@@H]1C(=O)NNC(N)=O`, the Inhibition came to 2.33%. The result for `CC(N)(Cc1ccc(O)c(O)c1)C(=O)O` (stereo not drawn) [METHYLDOPA (RACEMIC)] reads 2.57%; that for `O=C(CCNNC(=O)c1ccncc1)NCc1ccccc1` [NIALAMIDE], 13.86%.

Take `O=C1Nc2ccc(Cl)cc2[C@@](C#CC2CC2)(C(F)(F)F)O1` [EFAVIRENZ]: the Inhibition was -2.99%. Under `Cl.O=C1c2c(O)ccc(O)c2C(=O)c2c(NCCNCCO)ccc(NCCNCCO)c21` stands 7.11%; under `CCCCC(=O)O[C@H]1CC[C@H]2[C@@H]3CCc4cc(O)ccc4[C@H]3CC[C@]12C` [ESTRADIOL VALERATE], 8.52%. The result for `CC(C)(C)NC[C@H](O)COc1nsnc1N1CCOCC1.O=C(O)/C=C\C(=O)O` [TIMOLOL MALEATE] reads 6.73%.

For `CC[C@@]1(O)C(=O)OCc2c1cc1n(c2=O)Cc2cc3c(CN(C)C)c(O)ccc3nc2-1.Cl` [TOPOTECAN HYDROCHLORIDE], the Inhibition was found to be 17.31%.

For `CNCCC=C1c2ccccc2CCc2ccccc21.Cl` [NORTRIPTYLINE HYDROCHLORIDE], the Inhibition was 11.74%. Consider `O=C1CN(/N=C/c2ccc(-c3ccc([N+](=O)[O-])cc3)o2)C(=O)[N-]1.[Na+]` [DANTROLENE SODIUM], for which the Inhibition came out at 2.98%.

In the case of `CC(C(O)c1ccc(O)cc1)N1CCC(Cc2ccccc2)CC1.O.O=C(O)C(O)C(O)C(=O)O` (stereo not drawn), the Inhibition turned out to be 15.53%. The result for `CN(C)CCC[C@@]1(c2ccc(F)cc2)OCc2cc(C#N)ccc21.O=C(O)C(=O)O` [ESCITALOPRAM OXALATE] reads 13.63%; that for `CC(=O)[C@@]1(O)CC[C@H]2[C@@H]3C[C@H](C)C4=CC(=O)CC[C@]4(C)[C@H]3CC[C@@]21C`, 2.71%. On to `Cl.O.c1cnc(N2CCN(Cc3ccc4c(c3)OCO4)CC2)nc1`, for which the Inhibition amounted to 3.33%. Under `C[C@]12CC[C@@H]3c4ccc(OS(=O)(=O)[O-])cc4CC[C@H]3[C@@H]1CCC2=O.[Na+]` [ESTRONE SODIUM SULFATE] stands 1.74%; under `COc1ccc(Cl)cc1C(=O)NCCc1ccc(S(=O)(=O)NC(=O)NC2CCCCC2)cc1` [GLYBURIDE], 8.21%; under `Cc1ccc(O)c([C@H](CCN(C(C)C)C(C)C)c2ccccc2)c1.O=C(O)C(O)C(O)C(=O)O` [TOLTERODINE TARTRATE], 6.3%. Consider `CCOC(=O)[C@@H](CCc1ccccc1)N[C@@H](C)C(=O)N1CCC[C@H]1C(=O)O.O=C(O)/C=C\C(=O)O`, for which the Inhibition is reported as 10.36%. On to `CC1=Nc2ccc(Cl)cc2S(=O)(=O)N1` [DIAZOXIDE], for which the Inhibition is 19.87%. Under `C[C@]12C=CC(=O)C=C1CC[C@@H]1[C@@H]2C(=O)C[C@@]2(C)[C@H]1CC[C@]2(O)C(=O)CO` [PREDNISONE] stands 18.73%. Consider `C[C@]12CCC(=O)C=C1CC[C@@H]1[C@@H]2C(=O)C[C@@]2(C)[C@H]1CC[C@]2(O)C(=O)CO` [CORTISONE], for which the Inhibition was 16.58%. Under `CCCC(CCC)C(=O)O` [VALPROIC ACID] stands 1.95%; under `CNC(=C[N+](=O)[O-])NCCSCc1ccc(CN(C)C)o1.Cl` [RANITIDINE HYDROCHLORIDE], 4.5%. As for `CC(C[N+](C)(C)C)OC(N)=O.[Cl-]` (stereo not drawn) [BETHANECHOL CHLORIDE], the Inhibition is on record as 8.32%.

Values taken from ChEMBL document CHEMBL4513141, “CO-ADD screening of NIH (USA) - Clinical Collection” (2021).
